# SARS PLP yeast – qHTS of Yeast-based Assay for SARS-CoV PLP; 0.19% of 330,000 active; Potency, µM (titrated, usually from 32.9 µM), for the others: at the top dose activity, positive = growth rescue, usual class: activators; S. cerevisiae expressing SARS-CoV PLpro, growth rescue; calls by dose curve; further: 0% is about no effect; nearly all actives have a fitted effect of over 55% in size
# AMA1 RON2 block – qHTS for Inhibitors of AMA1-RON; Towards Development of Antimalarial Drug Lead: Primary Screen | Plasmodium falciparum AMA1 (3D7) - RON2 peptide interaction | AlphaScreen AMA1-biotinylated RON2 peptide binding | Potency, µM (series often up to 58.2 µM), without a hit: top-dose activity change, negative = inhibition, usual class: inhibitors | 0.2% of 360,000 active;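 further: 0% = vehicle wells and -100% = peptide control; nearly all actives have a fitted effect of over 45% in size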
#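 AMA1 (3D7) with his tag at 25 nM final met compounds first, then biotinylated RON2 peptide at 25 nM; detection used donor plus acceptor beads, 10 µg/mL apiece, read by AlphaScreen after 30 min at room temperature.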
# Pf growth 96h – Primary qHTS for delayed death inhibitors of the malarial parasite plastid, 96 hour incubation. P. falciparum luciferase reporter growth, 96 h. Potency, µM (titrated, usually from 28.7 µM), for inactives: top-dose activity change, negative = inhibition, usual class: inhibitors. 6.9% of 320,000 active; further: on the % scale 0 is the no-effect control and ±100 the full control effect
#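 Erythrocytes infected with luciferase-expressing P. falciparum were dispensed at 2% hematocrit and 0.05% parasitemia (final), then incubated with compounds 96 hours at 37 C in 5% CO2. Luminescence after detection reagent addition reported growth.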
# Pf growth 48h – Primary qHTS for delayed death inhibitors of the malarial parasite plastid, 48 hour incubation | P. falciparum luciferase growth in erythrocytes, 48 h | 5.9% of 310,000 active | AID 504832, 2011 | Potency, µM (top dose mostly 28.7 µM), for inactives: at the highest dose activity change, negative = inhibition, most hits filed as inhibitors; further: on the % scale 0 is the no-effect control and ±100 the full control effect
#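 Erythrocytes infected with P. falciparum carrying an integrated firefly luciferase reporter (2% hematocrit, 0.1% parasitemia final) were exposed to compounds in RPMI 1640 with 0.5% Albumax at 37 C, 5% CO2. Growth inhibition was scored as reduced luminescence.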
# HCV inhibitor – qHTS Assay for Inhibitors of Hepatitis C Virus (HCV); Huh7.5.1 HCVcc-Cre infection, luciferase reporter, 44 h; Potency, µM (series often up to 41.8 µM), for inactives: at the highest dose activity change, negative = inhibition, hits mostly inhibitors; 3.4% of 340,000 active; AID 651820, 2012; further: on the % scale 0 is the no-effect control and ±100 the full control effect
#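 Compounds are dispensed onto cells plated 4 h earlier at 1,000 per well, with HCVcc-Cre virus (about 0.5 moi) added next. Following 44 h of culture, luminescent signal is measured for 15 sec after 15 min with substrate at room temperature.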
# NS1 inh – qHTS Assay for Inhibitors of Influenza NS1 Protein Function | 0.4% of 270,000 active | Potency, µM (top dose mostly 46.1 µM), inactives show at the top dose activity, positive = more growth; calls by dose curve; further: actives are rising curves; nearly all actives have a fitted effect of over 50% in size
#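 Compounds were scored for reversing the slow growth caused by influenza A NS1 in S. cerevisiae, measured by optical density at 600 nm. Assay medium contained 2% galactose at pH 6.0; NS1-free yeast of the same strain were the positive control.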
# Numbers without * were called inactive; ? = inconclusive; . = no result shown; ! = not active in a repeat; [ ] = dose if it differs, or a comment. Shown are actives, neighbours in structure and some others; about 12% of the full set was active somewhere. Unless noted, the call rests on the fitted dose curve; in most records, active means well fitted curve in the direction sought with a large enough effect; inconclusive means small, poorly fitted or top-dose-only effect, or another doubt; inactive means no such curve, though single readings can be large; an effect the other way counts as inactive or inconclusive. Potency means the concentration at half of the fitted maximal effect.
SMILES,SARS PLP yeast,AMA1 RON2 block,Pf growth 96h,Pf growth 48h,HCV inhibitor,NS1 inh
CC1Nc2ncnc(N3CCN(c4ccccc4)CC3)c2N(Cc2ccc(Cl)cc2)C1=O (configuration not stated),6%,-12%,13µM*,8.3µM*,?,.
COc1ccc(C(=O)Nc2nncs2)cc1S(=O)(=O)N1CCOCC1,6%,23%,24%,9%,20%,12%
O=C(C1=C[C@H](C2CCCCC2)C[C@H](OCc2ccc(CO)cc2)O1)N1CCN(Cc2ccccc2)CC1,0%,-11%,12µM*,5.2µM*,-27%,-11%
Cc1ccc(OC(=O)CCC(=O)Nc2ccc(C(N)=O)cc2)cc1,.,-8%,.,.,13%,.
O=C(CN1C(=O)NC2(CCCc3ccccc32)C1=O)Nc1cc(F)ccc1F (configuration not stated),0%,-2%,6%,-9%,14%,.
O=C(Nc1ccccc1)N1CCN(c2ccc(C(F)(F)F)cn2)CC1,3%,4%,-14%,.,?,-6%
COCCN1C=C(C(=O)OC)C(c2cc3c(cc2Br)OCO3)C(C(=O)OC)=C1,7%,7%,?,5.9µM*,11%,-32%
COc1ccccc1NC(=O)N1c2ccc(F)cc2CCC1C (configuration not stated),-3%,-8%,4.7µM*,-16%,13%,-53%
CN(C)Cc1c[nH]c2ccccc12,6%,-4%,9.3µM*,?,-1%,.
CC(=O)O[C@@]12CO[C@@H]1C[C@H](O)[C@@]1(C)C(=O)[C@H](O)C3=C(C)[C@@H](OC(=O)C(O)[C@@H](NC(=O)OC(C)(C)C)c4ccccc4)C[C@@](O)([C@@H](OC(=O)c4ccccc4)[C@H]21)C3(C)C (some centres not stated),.,.,0.014µM*,0.014µM*,.,.
O=C(O)c1cccnc1SCc1cccc(Br)c1,-3%,-10%,-8%,1.7µM*,7%,-38%
CCc1cccc(OCC(=O)Nc2cc(Cl)ccc2-n2cncn2)c1,-11%,14%,?,13µM*,-28%,.
COc1ccc(/C=C/C(=O)c2ccc(NC(=O)c3cccs3)cc2)cc1OC,17%,-11%,-12%,?,10µM*,24%
COCC(C)NCc1ccc(OC)c(Br)c1 (configuration not stated),-1%,-20%,12µM*,-29%,5%,.
CN(C(=O)CN1CCN(c2cnn(-c3ccccc3)c(=O)c2Cl)CC1)C1CCS(=O)(=O)C1 (configuration not stated),-14%,3%,?,?,-13%,.
CCOC(=O)C(=CNc1ccc(NC2=NCC(C)S2)cc1)C(=O)OCC (configuration not stated),-1%,-5%,0%,9.3µM*,?,-4%
Cc1cc(NC(=O)c2ccccc2)n(-c2nc3ccccc3[nH]2)n1,1%,73%,?,-24%,?,.
Cn1c(=O)c2[nH]c(-c3ccccc3)c(O)c2n(C)c1=O,-1%,-8%,0%,-15%,9%,5%
CCc1ccc(N/C(SCc2ccccc2C)=C(/C#N)C(=O)NCc2ccco2)cc1,-4%,35%,13%,13µM*,?,9%
CCOC(=O)C1=C(C)NC(=S)NC1c1ccc(OCC(=O)N2CCCCC2)cc1 (configuration not stated),3%,-1%,?,-20%,-10%,6%
CN1CC[C@@]2(C)c3cc(O)ccc3N(C)[C@@H]12,.,-14%,.,.,?,.
CN(C)CCNc1ncnc2c1sc1nc(N3CCOCC3)c3c(c12)CC(C)(C)SC3,1%,?,?,?,10µM*,1%
CN1CCN(C(=O)C2=C[C@@H](c3ccc4c(c3)OCO4)C[C@@H](OCc3ccc(CO)cc3)O2)CC1,0%,19%,-16%,-12%,-7%,1%
CCOC(=O)C(C)c1c(C(=O)c2ccc(C)nc2)c2ccccc2n1C (configuration not stated),-2%,.,4.7µM*,3.7µM*,.,-7%
CC(=O)Nc1ccc(NC(=O)C(C)OC(=O)c2cccc(S(=O)(=O)N3CCCC3)c2)cc1 (configuration not stated),0%,-13%,21%,21%,19%,.
SMILES,SARS PLP yeast,AMA1 RON2 block,Pf growth 96h,Pf growth 48h,HCV inhibitor,NS1 inh
CCOc1nc(-c2ccccc2)ccc1-c1noc(COC)n1,-32%,22%,?,?,10µM*,-34%
COc1ccccc1C(=O)NCCC(=O)Nc1ccc(S(=O)(=O)Nc2ncccn2)cc1,1%,-9%,-28%,?,7%,.
O=C(Nc1ccc2[nH]c(=O)[nH]c2c1)c1ccc([N+](=O)[O-])o1,-1%,-3%,12µM*,?,10µM*,.
c1ccc(Oc2c3ccccc3nc3ccccc23)cc1,-3%,0%,?,7.4µM*,13%,-87%
CS(=O)(=O)c1ccc2nc(NC(=O)CCNC(=O)c3ccc(Cl)cc3)sc2c1,0%,0%,4.1µM*,-40%,-23%,.
COc1cccc(CNc2ccccc2O)c1OCc1ccccc1F,-4%,?,7%,-29%,-6%,.
O=C(CCn1ccc2ccccc21)Nc1ccc(N2CCOCC2)cc1,0%,-22%,?,13µM*,-8%,12%
COc1ccc(CNc2ncc(-c3ccc(Br)cc3)n2C)cc1OC,3%,?,13µM*,?,?,11%
CCCCC1(CO)C(=O)N(c2ccccc2)N(c2ccccc2)C1=O,0%,-22%,0%,2%,22%,4%
Nc1c2c(nc3ccccc13)CCCC2,-4%,6%,8.5µM*,?,?,-7%
Cc1cc(-n2c(C)cc(C(=O)CN3C(=O)NC4(CCCCC4C)C3=O)c2C)no1 (configuration not stated),-1%,-1%,-6%,2.3µM*,?,-1%
CC(=O)SC1CC2=CC(=O)CC[C@]2(C)C2CC[C@@]3(C)[C@@H](CC[C@@]34CCC(=O)O4)C12 (some centres not stated),.,.,.,.,.,-21%
Cc1cc(NC(=O)CS(=O)(=O)c2cn(Cc3ccccc3Cl)c3ccccc23)no1,7%,-4%,0.59µM*,0%,?,?
O=[N+]([O-])c1ccc(Nc2ccccc2)cc1,-29%,9%,?,32%,-10%,-29%
CCOc1ccccc1N(CC(=O)NCC1CCCO1)C(=O)CCC(=O)Nc1nccs1 (configuration not stated),-2%,18%,58%,8%,16%,-3%
COc1ccc(C2Nc3ccccc3C(=O)N2Cc2ccco2)cc1COc1ccc(F)cc1 (configuration not stated),14%,-6%,6.6µM*,2.1µM*,?,?
O=C(Nc1cccc([N+](=O)[O-])c1)c1ccc([N+](=O)[O-])o1,.,-5%,.,.,.,.
